Measurements taken from PubChem BioAssay (EPA / NIEHS).
Activity calls are given as the source filed them. How the source made its calls: active means hit-call score of the fitted dose curve at least 0.9, where 1 is the maximum; inactive means score below 0.9.

What was measured:
[1] = CEETOX_H295R_CORTIC: CeeTox H295R High-throughput Steroidogenesis Assay for Corticosterone (CORTIC) (AID 2283437); settings: actives raise or lower the signal;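 further: corticosterone secreted into medium quantified by mass spectrometry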
Procedure, shortened: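 Corticosterone secreted into medium is measured by reverse-phase HPLC with tandem MS following liquid-liquid extraction. Cells are forskolin-stimulated (10 uM, 48 h) before 48 h test exposure; activity fitted in both directions against DMSO.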

[2] = CEETOX_H295R_CORTISOL: CeeTox H295R High-throughput Steroidogenesis Assay for Cortisol (AID 2283438); settings: actives raise or lower the signal;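 further: cortisol secreted into medium quantified by LC-MS/MS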
Procedure, shortened: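 Human adrenocortical H295R cells (passage ≤10) received test chemicals for 48 h after forskolin priming. Secreted cortisol was measured by LC-MS/MS.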

[3] = CEETOX_H295R_DOC: CeeTox H295R High-throughput Steroidogenesis Assay for DOC (AID 2283439); settings: actives raise or lower the signal
Procedure, shortened: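 Secreted DOC was quantified from H295R media by HPLC-MS/MS after 48 h chemical exposure following 48 h forskolin (10 uM) prestimulation. Values were fitted in both directions relative to DMSO, the negative control and baseline.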

[4] = CEETOX_H295R_PROG: CeeTox H295R High-throughput Steroidogenesis Assay for Progesterone (PROG) (AID 2283442); settings: actives raise or lower the signal;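 on AC50: human H295R adrenal cells primed with 10 µM forskolin before dosing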
Procedure, shortened: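 H295R adrenal cells prestimulated 48 h with 10 uM forskolin, then exposed 48 h to test chemical in 0.1% DMSO. Progesterone in medium quantified by HPLC-MS/MS after MTBE extraction; viability checked by MTT in same wells.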

[5] = read-out: Tumor necrosis factor receptor superfamily member 6 (Homo sapiens) (UniProt P25445); test: LTEA_HepaRG_FAS: Life Technologies and Expression Analysis (LTEA) Assay for Fas cell surface death receptor (FAS) using HepaRG (AID 2283447); settings: mRNA level, 48 h; actives raise or lower the signal
Procedure, shortened: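 FAS transcript level was measured by TaqMan qRT-PCR against three housekeeping genes after 48 h chemical exposure. Cells were HepaRG, 0.5% DMSO vehicle, with a top concentration of 100 uM and half-log dilutions over eight points, in duplicate.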

[6] = read-out: Fatty acid synthase (Homo sapiens) (UniProt P49327); test: LTEA_HepaRG_FASN: Life Technologies and Expression Analysis (LTEA) Assay for Fatty Acid Synthase (FASN) using HepaRG (AID 2283448); settings: mRNA level, 48 h; actives raise or lower the signal
Procedure, shortened: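 Transcript-level assay: HepaRG liver cells are treated for 48 h across an eight-point range topping at 100 uM, and FASN mRNA, normalized to three housekeeping genes, is compared with DMSO controls in both directions.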

[7] = read-out: Cyclin Dependent Kinase Inhibitor 1A (CDKN1A), CDKN1A (gene 1026); test: LTEA_HepaRG_CDKN1A: Life Technologies and Expression Analysis (LTEA) Assay for Cyclin Dependent Kinase Inhibitor 1A (CDKN1A) using HepaRG (AID 2283450); settings: mRNA level, 48 h; actives raise or lower the signal
Procedure, shortened: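 Differentiated HepaRG cells in serum-free induction medium, exposed 48 h in duplicate to eight half-log concentrations up to 100 uM in 0.5% DMSO. mRNA measured by TaqMan qRT-PCR, normalized to ACTB, GAPDH, POLR2A; bidirectional fit versus DMSO.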

[8] = read-out: Cyclin D1 (CCND1), CCND1 (gene 595); test: LTEA_HepaRG_CCND1: Life Technologies and Expression Analysis (LTEA) Assay for Cyclin D1 (CCND1) using HepaRG (AID 2283451); settings: mRNA level, 48 h; actives raise or lower the signal;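 on AC50: TaqMan qRT-PCR transcript level normalised to ACTB GAPDH and POLR2A housekeeping genes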
Procedure, shortened: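 Differentiated HepaRG cells exposed 48 h in serum-free induction medium to eight half-log concentrations from 100 uM top, 0.5% DMSO, duplicates. CCND1 mRNA measured by Fluidigm TaqMan qRT-PCR, normalised to ACTB, GAPDH, POLR2A; bidirectional fit.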

[9] = read-out: catalase (CAT), CAT (gene 847); test: LTEA_HepaRG_CAT: Life Technologies and Expression Analysis (LTEA) Assay for catalase (CAT) using HepaRG (AID 2283452); settings: mRNA level, 48 h; actives raise or lower the signal;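 on AC50: TaqMan qRT-PCR signal normalized to ACTB GAPDH and POLR2A housekeeping genes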
Procedure, shortened: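 Expression of CAT was quantified by TaqMan qRT-PCR with ACTB/GAPDH/POLR2A normalization after 48 h chemical exposure of HepaRG. Eight-point half-log series, top 100 uM, in 0.5% DMSO; gain or loss fitted against vehicle.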

[10] = read-out: flavin-containing dimethylaniline monooxygenases 3 (FMO3), FMO3 (gene 2328); test: LTEA_HepaRG_FMO3: Life Technologies and Expression Analysis (LTEA) Assay for flavin-containing dimethylaniline monooxygenases 3 (FMO3) using HepaRG (AID 2283453); settings: mRNA level, 48 h; actives raise or lower the signal;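 on AC50: FMO3 transcript by TaqMan qRT-PCR normalized to ACTB GAPDH and POLR2A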
Procedure, shortened: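 HepaRG, 48 h exposure, 8-pt half-log series from 100 uM, 0.5% DMSO vehicle, duplicates; FMO3 transcript by Fluidigm TaqMan qRT-PCR, housekeeping-normalized; gain/loss fit vs DMSO.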

[11] = read-out: CFLAR gene, CFLAR (gene 8837); test: LTEA_HepaRG_CFLAR: Life Technologies and Expression Analysis (LTEA) Assay for CFLAR gene using HepaRG (AID 2283455); settings: mRNA level, 48 h; actives raise or lower the signal
Procedure, shortened: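 HepaRG, 48 h exposure, 8-pt conc-response (100 uM top, half-log), 0.5% DMSO vehicle, duplicates. CFLAR expression by qRT-PCR; ACTB/GAPDH/POLR2A normalization; gain or loss fit vs DMSO baseline.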

[12] = read-out: Forkhead box O1 (FOXO1), FOXO1 (gene 2308); test: LTEA_HepaRG_FOXO1: Life Technologies and Expression Analysis (LTEA) Assay for Forkhead box O1 (FOXO1) using HepaRG (AID 2283456); settings: mRNA level, 48 h; actives raise or lower the signal
Procedure, shortened: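 Readout is FOXO1 transcript level by multiplexed qRT-PCR against three housekeeping genes, curve-fitted in both directions relative to 0.5% DMSO vehicle. Human HepaRG cultures received chemicals for 48 h, up to 100 uM in half-log steps.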

[13] = read-out: growth arrest and DNA damage 45 (GADD45A), GADD45A (gene 1647); test: LTEA_HepaRG_GADD45A: Life Technologies and Expression Analysis (LTEA) Assay for growth arrest and DNA damage 45 (GADD45A) using HepaRG (AID 2283458); settings: mRNA level, 48 h; actives raise or lower the signal
Procedure, shortened: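 Human HepaRG liver cells are treated in duplicate for 48 h with chemicals in 0.5% DMSO, highest concentration 100 uM. Expression is read by qRT-PCR and analyzed in both directions against vehicle.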

[14] = read-out: Forkhead box O3 (FOXO3), FOXO3 (gene 2309); test: LTEA_HepaRG_FOXO3: Life Technologies and Expression Analysis (LTEA) Assay for Forkhead box O3 (FOXO3) using HepaRG (AID 2283459); settings: mRNA level, 48 h; actives raise or lower the signal
Procedure, shortened: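 HepaRG, 48 h post-dose; 8 conc., half-log from 100 uM, 0.5% DMSO, duplicates; serum-free induction medium. Readout: FOXO3 mRNA, TaqMan qRT-PCR, housekeeping-normalized. Bidirectional curve fit vs DMSO baseline.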

[15] = read-out: ABC Transporter (ABCB1), ABCB1 (gene 5243); test: LTEA_HepaRG_ABCB1: Life Technologies and Expression Analysis (LTEA) Assay for ABC Transporter (ABCB1) using HepaRG (AID 2283460); settings: mRNA level, 48 h; actives raise or lower the signal
Procedure, shortened: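 Expression of ABCB1 was quantified by qRT-PCR against three housekeeping genes after human HepaRG cultures received test chemicals for 48 hours. Concentrations spanned eight half-log steps topping at 100 uM in 0.5% DMSO; gain or loss of signal was fitted relative to vehicle.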

[16] = CEETOX_H295R_ESTRADIOL: CeeTox H295R High-throughput Steroidogenesis Assay for Estradiol (AID 2283440); settings: actives raise or lower the signal;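 further: estradiol secreted into medium quantified by LC-MS/MS after dansyl derivatisation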
Procedure, shortened: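 H295R cells pre-stimulated 48 h with 10 uM forskolin, then exposed 48 h to chemical in 0.1% DMSO. Medium estradiol quantified by MTBE extraction, dansyl derivatisation and HPLC-MS/MS; bidirectional fit versus DMSO; MTT viability required >/=70%.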

[17] = CEETOX_H295R_ESTRONE: CeeTox H295R High-throughput Steroidogenesis Assay for Estrone (AID 2283441); settings: actives raise or lower the signal;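 further: estrone secreted into medium measured by LC-MS/MS after dansyl derivatization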;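 on AC50: human adrenal H295R cells prestimulated with forskolin for two days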
Procedure, shortened: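 H295R cells; 48 h forskolin (10 uM) prestimulation; 48 h compound exposure, 0.1% DMSO final. Medium estrone: MTBE extraction, dansyl derivatization, HPLC-MS/MS. Bidirectional fit vs DMSO.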

[18] = CEETOX_H295R_ANDR: CeeTox H295R High-throughput Steroidogenesis Assay for Androstenedione (ANDR) (AID 2283436); settings: actives raise or lower the signal
Procedure, shortened: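 Read-out is androstenedione secreted into medium, measured by tandem mass spectrometry after liquid-liquid extraction. Cells were H295R, dosed for 48 h per modified OECD 456; activity fitted in both directions relative to DMSO.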

[19] = read-out: Cytochrome P450 (CYP1A1), CYP1A1 (gene 1543); test: LTEA_HepaRG_CYP1A1: Life Technologies and Expression Analysis (LTEA) Assay for Cytochrome P450 (CYP1A1) using HepaRG (AID 2283454); settings: mRNA level, 48 h; actives raise or lower the signal
Procedure, shortened: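 Differentiated human HepaRG cells, after 48 h plating, exposed in duplicate for 48 h in serum-free induction medium to 8 half-log concentrations up to 100 uM in 0.5% DMSO. CYP1A1 mRNA by qRT-PCR, normalized to ACTB/GAPDH/POLR2A; bidirectional fit versus DMSO.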

[20] = CEETOX_H295R_TESTO: CeeTox H295R High-throughput Steroidogenesis Assay for Testosterone (TESTO) (AID 2283457); settings: actives raise or lower the signal
Procedure, shortened: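 H295R adrenal cells, passage ≤10, exposed to chemicals for 48 h. Testosterone in medium measured by MTBE extraction and HPLC-MS/MS against a 7-point standard curve. Bidirectional fit versus DMSO; MTT viability checked in the same wells.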

Measured: AC50

Chain of Fatty acid synthase (Homo sapiens) (P49327 whole entry, looked up): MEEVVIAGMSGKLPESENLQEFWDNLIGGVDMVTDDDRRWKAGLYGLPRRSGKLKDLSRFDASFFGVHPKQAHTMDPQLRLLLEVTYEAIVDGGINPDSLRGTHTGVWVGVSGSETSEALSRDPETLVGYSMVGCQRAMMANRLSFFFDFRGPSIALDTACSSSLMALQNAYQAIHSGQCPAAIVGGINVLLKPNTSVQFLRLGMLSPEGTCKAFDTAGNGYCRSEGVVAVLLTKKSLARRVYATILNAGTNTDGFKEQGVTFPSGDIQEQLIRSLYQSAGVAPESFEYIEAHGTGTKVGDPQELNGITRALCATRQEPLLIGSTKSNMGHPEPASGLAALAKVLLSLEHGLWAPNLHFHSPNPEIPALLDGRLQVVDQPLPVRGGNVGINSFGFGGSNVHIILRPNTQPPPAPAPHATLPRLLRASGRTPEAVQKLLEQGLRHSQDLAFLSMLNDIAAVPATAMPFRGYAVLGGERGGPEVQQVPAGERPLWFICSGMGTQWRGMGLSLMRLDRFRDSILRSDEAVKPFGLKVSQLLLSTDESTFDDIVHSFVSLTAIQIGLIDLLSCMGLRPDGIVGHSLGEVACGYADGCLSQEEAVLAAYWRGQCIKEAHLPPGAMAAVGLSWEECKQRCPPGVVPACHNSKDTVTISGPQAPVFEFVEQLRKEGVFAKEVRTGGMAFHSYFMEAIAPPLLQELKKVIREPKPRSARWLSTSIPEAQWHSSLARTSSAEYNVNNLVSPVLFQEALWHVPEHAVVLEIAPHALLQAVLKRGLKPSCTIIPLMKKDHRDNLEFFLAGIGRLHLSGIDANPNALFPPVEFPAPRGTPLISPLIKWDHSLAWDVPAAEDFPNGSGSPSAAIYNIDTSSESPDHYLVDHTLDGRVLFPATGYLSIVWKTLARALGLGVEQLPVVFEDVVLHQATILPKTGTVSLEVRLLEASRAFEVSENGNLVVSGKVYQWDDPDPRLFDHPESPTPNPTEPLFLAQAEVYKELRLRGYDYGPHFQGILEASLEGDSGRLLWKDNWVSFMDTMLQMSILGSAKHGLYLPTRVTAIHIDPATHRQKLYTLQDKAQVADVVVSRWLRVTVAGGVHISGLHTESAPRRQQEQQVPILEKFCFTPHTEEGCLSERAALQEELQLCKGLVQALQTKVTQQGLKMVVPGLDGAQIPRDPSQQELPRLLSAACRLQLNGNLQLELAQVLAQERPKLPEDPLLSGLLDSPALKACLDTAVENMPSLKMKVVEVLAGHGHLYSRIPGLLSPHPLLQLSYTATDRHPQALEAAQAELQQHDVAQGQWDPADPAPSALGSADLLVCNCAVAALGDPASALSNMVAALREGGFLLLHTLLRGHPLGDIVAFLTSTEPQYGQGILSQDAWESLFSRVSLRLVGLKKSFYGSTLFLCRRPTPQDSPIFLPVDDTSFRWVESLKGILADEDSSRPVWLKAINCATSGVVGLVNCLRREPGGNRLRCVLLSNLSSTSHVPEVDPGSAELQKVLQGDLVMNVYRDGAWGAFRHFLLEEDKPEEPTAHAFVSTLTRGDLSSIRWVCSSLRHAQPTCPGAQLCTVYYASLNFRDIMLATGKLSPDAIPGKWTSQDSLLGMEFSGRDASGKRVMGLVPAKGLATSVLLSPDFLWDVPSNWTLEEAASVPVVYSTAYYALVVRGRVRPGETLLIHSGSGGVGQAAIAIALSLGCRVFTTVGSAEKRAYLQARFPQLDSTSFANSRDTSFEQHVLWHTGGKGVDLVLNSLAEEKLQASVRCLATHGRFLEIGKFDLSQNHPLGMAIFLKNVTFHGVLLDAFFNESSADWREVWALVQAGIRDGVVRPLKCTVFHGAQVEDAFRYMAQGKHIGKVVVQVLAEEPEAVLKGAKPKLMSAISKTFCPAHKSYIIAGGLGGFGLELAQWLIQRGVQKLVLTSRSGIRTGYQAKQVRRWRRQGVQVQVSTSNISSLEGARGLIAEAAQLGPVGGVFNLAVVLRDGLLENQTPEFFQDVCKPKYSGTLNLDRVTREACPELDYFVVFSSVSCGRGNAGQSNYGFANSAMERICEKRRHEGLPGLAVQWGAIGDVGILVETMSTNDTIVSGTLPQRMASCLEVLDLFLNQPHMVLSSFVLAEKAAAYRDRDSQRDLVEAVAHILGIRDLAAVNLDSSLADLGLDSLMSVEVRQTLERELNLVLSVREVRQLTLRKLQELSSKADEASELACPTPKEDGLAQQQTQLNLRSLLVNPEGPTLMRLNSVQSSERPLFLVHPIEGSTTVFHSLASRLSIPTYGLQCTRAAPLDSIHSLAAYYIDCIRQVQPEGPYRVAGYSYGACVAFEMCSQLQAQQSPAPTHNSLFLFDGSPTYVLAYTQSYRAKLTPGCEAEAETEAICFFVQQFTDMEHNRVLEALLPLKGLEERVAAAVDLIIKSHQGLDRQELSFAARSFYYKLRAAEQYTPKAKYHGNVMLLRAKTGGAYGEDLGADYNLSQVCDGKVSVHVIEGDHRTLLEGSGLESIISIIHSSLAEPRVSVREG

CCN(CC)C(=O)SCc1ccc(Cl)cc1
active: [3] 22.6 µM
inactive: [1] | [2] | [4] | [5] | [6] | [7] | [8] | [9] | [10] | [11] | [12] | [13] | [14] | [15]

CNC(=O)/C=C(\C)OP(=O)(OC)OC
inactive: [1] | [2] | [3] | [16] | [17] | [4] | [5] | [7] | [8] | [9] | [10] | [11] | [12] | [13] | [14] | [15]

CCc1ccc(C(=O)NN(C(=O)c2cc(C)cc(C)c2)C(C)(C)C)cc1
active: [10] 81.9 µM | [15] 13.3 µM
inactive: [1] | [2] | [3] | [16] | [17] | [4] | [5] | [7] | [8] | [9] | [11] | [12] | [13] | [14]

COP(=S)(OC)Oc1ccc(SC)c(C)c1
inactive: [1] | [2] | [3] | [16] | [17] | [4] | [5] | [7] | [8] | [9] | [10] | [11] | [12] | [13] | [14] | [15]

CNC(=O)Oc1ccccc1OC(C)C
inactive: [1] | [2] | [3] | [16] | [17] | [4] | [5] | [7] | [8] | [9] | [10] | [11] | [12] | [13] | [14] | [15]

C#CCN1C(=O)COc2cc(F)c(N3C(=O)C4=C(CCCC4)C3=O)cc21
inactive: [18] | [1] | [2] | [3] | [16] | [17] | [4] | [5] | [7] | [8] | [9] | [10] | [11] | [12] | [20] | [13] | [14]
active: [19] 65.6 µM | [15] 9.92 µM

O=[N+]([O-])c1c(Cl)c(Cl)c(Cl)c(Cl)c1Cl
inactive: [18] | [1] | [2] | [3] | [16] | [17] | [4] | [5] | [7] | [9] | [10] | [11] | [12] | [20] | [13] | [14] | [15]
active: [8] 50 µM

CC(C)(C)C(O)/C(=C\c1ccc(Cl)cc1Cl)n1cncn1 (configuration not stated)
active: [7] 27.5 µM | [8] 82.5 µM | [9] 27.3 µM | [10] 33.8 µM | [11] 76.6 µM | [12] 89.4 µM | [14] 82.3 µM | [15] 84.4 µM
inactive: [1] | [2] | [3] | [16] | [17] | [4] | [5] | [13]

O=C(NC(=O)c1c(F)cccc1F)Nc1ccc(OC(F)(F)C(F)OC(F)(F)F)c(Cl)c1 (configuration not stated)
active: [19] 21.2 µM
inactive: [1] | [2] | [3] | [16] | [17] | [4] | [5] | [7] | [8] | [9] | [10] | [11] | [12] | [13] | [14] | [15]

CNC(=O)Oc1cccc(N=CN(C)C)c1
inactive: [16] | [17] | [5] | [7] | [8] | [9] | [10] | [11] | [12] | [13] | [14] | [15]
active: [4] 35.9 µM

O=C(Nc1ccccc1)Nc1cnns1
active: [8] 74.7 µM | [9] 50 µM | [10] 73.5 µM | [19] 73.6 µM
inactive: [5] | [7] | [11] | [12] | [13] | [14] | [15]

CC(C)OC(=O)Nc1cccc(Cl)c1
inactive: [16] | [4] | [5] | [7] | [8] | [9] | [10] | [11] | [12] | [14] | [15]
active: [17] 15.6 µM | [13] 50 µM

CNC(=O)CSP(=S)(OC)OC
inactive: [16] | [17] | [4] | [5] | [7] | [8] | [9] | [10] | [11] | [12] | [13] | [14] | [15]

Clc1ccccc1-c1nnc(-c2ccccc2Cl)nn1
inactive: [16] | [17] | [4] | [5] | [7] | [8] | [9] | [10] | [11] | [12] | [13] | [14] | [15]
